Results on 14 molecules are retold here after PubChem BioAssay (NCI).

Among the test systems are NCI-H23 lung; NCI-H226 lung; NCI-H322M lung; HOP-62 NSCLC; NCI-H460 lung; HOP-92 NSCLC; NCI-H522 lung; A549/ATCC NSCLC; 786-0 renal; COLO 205 colon.
Holding throughout (test): NCI-60 one-dose screen, 48 h (100 = growth as untreated, 0 = no growth, -100 = all killed)
What all share (details): 10 µM unless noted

Compounds without any hit were thinned out: in the full panel of roughly 83,000, 20% have a hit.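 Step 1: grow cells in 96-well plates. Step 2: add test compound at a single concentration. Step 3: incubate 48 h. Step 4: record percent growth.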 A number with no mark means an inactive call. Calls of active or inactive are those of the source. Rule for the calls: active = growth percent below 10; inactive = the rest.

Consider `Nc1nc(N)c2cc(CNc3ccc(C(=O)NC(CC(=O)O)C(=O)O)cc3)ccc2n1` (stereo not given), for which the growth is 17.7% in the assay with NCI-H23 lung; 23.2% in the assay on NCI-H226 lung; 66.7% with NCI-H322M lung; 19.7% in the assay on HOP-62 NSCLC; 11.5% in the assay with NCI-H460 lung; 48.5% in the assay with HOP-92 NSCLC. Also, the growth in the assay on NCI-H522 lung was 34.3%; in the assay with A549/ATCC NSCLC it was -32.8% (active); with 786-0 renal, 15.8%; in the assay with COLO 205 colon it was 51.9%.

Turning to `Cn1ncc(Cl)c1-c1cc(C(=O)N[C@H](CN)Cc2cccc(F)c2)sc1Cl`, the growth in the assay on NCI-H23 lung is 33.4%; with NCI-H226 lung, 34.5%; with NCI-H322M lung it was 28.6%; in the assay on HOP-62 NSCLC, 25.4%; in the assay on NCI-H460 lung it was 8.53% (active); in the assay on HOP-92 NSCLC it was -27.5% (active). The growth in the assay with NCI-H522 lung is 6.11% (active); with A549/ATCC NSCLC it was 18.4%; in the assay with 786-0 renal, -14.3% (active); in the assay on COLO 205 colon, -73.9% (active).

For the molecule `CC(=Nc1ccccc1)C1=C(O)C(Cc2ccc(O)cc2)NC1=O` (stereo not given), the growth in the assay on NCI-H23 lung is 2.24% (active); with NCI-H226 lung, 15.5%; in the assay with NCI-H322M lung, 39.6%; in the assay with HOP-62 NSCLC it was 19.8%; in the assay on NCI-H460 lung, 4.41% (active); with HOP-92 NSCLC it was -10.1% (active). The growth was -27.1% (active) with NCI-H522 lung, -27.7% (active) in the assay with A549/ATCC NSCLC, 9.29% (active) in the assay on 786-0 renal and -71% (active) with COLO 205 colon.

For `COC(=O)[C@@H](C)CNS(=O)(=O)N(c1cc(C(F)(F)F)cc(C(F)(F)F)c1)C1CCN(Cc2ccc(F)cc2)CC1`, the growth in the assay with NCI-H23 lung is 66.8%; in the assay on NCI-H226 lung, 70.1%; with NCI-H322M lung, 79%; in the assay with HOP-62 NSCLC, 79%; in the assay with NCI-H460 lung it was 62.3%; with HOP-92 NSCLC, 47.8%. In addition, the growth with NCI-H522 lung was 56.1%; in the assay with A549/ATCC NSCLC, 54%; with 786-0 renal it was 59.7%; in the assay with COLO 205 colon it was -43.2% (active).

`NN1C(=O)CSC1=S`: the growth in the assay with NCI-H23 lung is 97.5%; with NCI-H226 lung, 100%; with NCI-H322M lung, 98.9%; with HOP-62 NSCLC, 81.7%; in the assay on NCI-H460 lung, 105%; in the assay with HOP-92 NSCLC, 102%. In addition, the growth in the assay on NCI-H522 lung was 73.3%; in the assay on A549/ATCC NSCLC, 65.5%; in the assay with 786-0 renal it was 99.2%; in the assay with COLO 205 colon it was 107%.

With `Cc1cc(N(CCNc2ccnc3cc(Cl)ccc23)Cc2ccc3c(c2)OCO3)nc(N2CCCC2)n1`, the growth with NCI-H23 lung was 20.8%; with NCI-H226 lung, 65.4%; with NCI-H322M lung it was 13.5%; in the assay on HOP-62 NSCLC it was -25.8% (active); in the assay on NCI-H460 lung it was -9.96% (active); in the assay with HOP-92 NSCLC, 60.5%. Further, the growth with NCI-H522 lung was -28.7% (active); in the assay with A549/ATCC NSCLC, 8.39% (active); with 786-0 renal, -92% (active); in the assay on COLO 205 colon, -78.2% (active).

Take `CC(C)C1CCC(C)C(C2(C#N)C(N)=NC(N)=C2C#N)C1=O` (stereo not given): the growth in the assay with NCI-H23 lung was 92.3%; with NCI-H226 lung, 100%; with NCI-H322M lung, 98.8%; in the assay with HOP-62 NSCLC, 104%; in the assay with NCI-H460 lung it was 105%; in the assay on HOP-92 NSCLC, 88.9%. For the same molecule, the growth with NCI-H522 lung is 89.4%; in the assay with A549/ATCC NSCLC it was 105%; in the assay with 786-0 renal, 106%; in the assay with COLO 205 colon, 100%.

Turning to `CCc1cc2c(cc1N1CCC(N3CCOCC3)CC1)C(C)(C)c1[nH]c3cc(C#N)ccc3c1C2=O`, the growth is 14.5% with NCI-H23 lung; -35% (active) in the assay on NCI-H226 lung; -12.5% (active) with NCI-H322M lung; -61.7% (active) in the assay with HOP-62 NSCLC; 1.34% (active) with NCI-H460 lung; -10.9% (active) in the assay with HOP-92 NSCLC. For the same molecule, the growth is -38.5% (active) in the assay on NCI-H522 lung, 7.92% (active) with A549/ATCC NSCLC, -45.7% (active) in the assay with 786-0 renal and -42.5% (active) with COLO 205 colon.

Consider `Cc1ccccc1Nc1nc2nonc2nc1Nc1cccc(C)c1C`, for which the growth was 17.9% with NCI-H23 lung; 48.6% with NCI-H226 lung; 80.7% in the assay with NCI-H322M lung; 72.1% in the assay with HOP-62 NSCLC; 41.1% in the assay on NCI-H460 lung; 22.5% with HOP-92 NSCLC. The growth with NCI-H522 lung was 3.35% (active); in the assay with A549/ATCC NSCLC, 27.4%; with 786-0 renal, 65.9%; with COLO 205 colon, 59.2%.

On to `CCCCOc1nc2cc(Cl)ccc2cc1/C=C/c1cc(/C=C/c2cc3ccc(Cl)cc3nc2OCCCC)n(-c2ccccc2)n1`, for which the growth with NCI-H23 lung was 83.3%; in the assay with NCI-H226 lung, 75.1%; in the assay on NCI-H322M lung, 92.5%; in the assay with HOP-62 NSCLC it was 32.3%; in the assay with NCI-H460 lung it was 98.3%; in the assay with HOP-92 NSCLC it was 76.8%. The growth is 61% in the assay with NCI-H522 lung, 75.4% in the assay on A549/ATCC NSCLC, 64% in the assay with 786-0 renal and 88.3% in the assay on COLO 205 colon.

`C[C@@H](N)c1ccc(C(=O)Nc2ccnc3[nH]ccc23)cc1`: the growth with NCI-H23 lung is 45%; with NCI-H226 lung, 51%; with NCI-H322M lung, 41.5%; with HOP-62 NSCLC it was 13.9%; in the assay with NCI-H460 lung, 47.9%; with HOP-92 NSCLC, 55.6%. Moreover, the growth was 11% in the assay on NCI-H522 lung, 14.8% with A549/ATCC NSCLC, 33.2% in the assay with 786-0 renal and 5.34% (active) in the assay with COLO 205 colon.

`c1cn2cc(-c3ccc4cn[nH]c4c3)nc(Nc3ccc(N4CCOCC4)cc3)c2n1`: the growth was 64.8% in the assay with NCI-H23 lung; 20.8% in the assay with NCI-H226 lung; 70% with NCI-H322M lung; 9.23% (active) with HOP-62 NSCLC; 41.7% in the assay on NCI-H460 lung; 39.2% in the assay with HOP-92 NSCLC. For the same molecule, the growth with NCI-H522 lung was 24.4%; with A549/ATCC NSCLC it was 45%; in the assay with 786-0 renal it was 59.2%; with COLO 205 colon it was 61.3%.

`CCOC(=O)C1=C(C)N=C2Sc3cc(OC(F)(F)F)ccc3N2[C@H]1c1ccccn1`: the growth was 48.8% in the assay with NCI-H23 lung; 57.6% in the assay on NCI-H226 lung; 50.2% with NCI-H322M lung; 47.6% in the assay with HOP-62 NSCLC; 15.2% in the assay with NCI-H460 lung; 68% with HOP-92 NSCLC. The growth with NCI-H522 lung was 48.5%; in the assay on A549/ATCC NSCLC, 30.1%; with 786-0 renal, 59.1%; with COLO 205 colon, 36.7%.

Turning to `CC(C)(O)CC(=O)NCCn1ccc2ncnc(Nc3ccc(Oc4cccc(C(F)(F)F)c4)c(Cl)c3)c21`, the growth in the assay on NCI-H23 lung is 20%; with NCI-H226 lung, 26.1%; with NCI-H322M lung it was -2.67% (active); in the assay with HOP-62 NSCLC, -12.2% (active); in the assay on NCI-H460 lung, 11.1%; in the assay with HOP-92 NSCLC it was -23.1% (active). The growth in the assay on NCI-H522 lung was -20.4% (active); with A549/ATCC NSCLC, 1.14% (active); with 786-0 renal, 22.6%; in the assay on COLO 205 colon, -67.4% (active).
